Drawing on PubChem BioAssay (NCI), this text covers growth for 7 molecules.

About 83,000 compounds went through this panel and 20% of them were active in at least one assay; those are over-represented in the sample as a whole.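 Results are percent growth after 48 hours of single-concentration exposure. 100 means growth as in untreated cells, lower positive values show inhibition; negative values down to -100 show cell death.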 A number with no mark means an inactive call. Activity calls are given as the source filed them. The calls were made as follows: active = growth percent below 10; inactive = the rest.

Holding throughout (experiment): NCI-60 one-dose screen, 48 h (100 = growth as untreated, 0 = no growth, -100 = all killed)
One test relates to NCI-H23 lung. As to conditions: 10 µM unless noted.
The next test relates to NCI-H226 lung. The conditions noted are these: 10 µM unless noted.
The next test relates to NCI-H322M lung. The conditions noted are these: 10 µM unless noted.
The next test concerns HOP-62 NSCLC. As to conditions: 10 µM unless noted.
The test system of a further test is NCI-H460 lung. The conditions noted are these: 10 µM unless noted.
For a further test, the system named is HOP-92 NSCLC. The conditions noted are these: 10 µM unless noted.
Another test concerns NCI-H522 lung. As to conditions: 10 µM unless noted.
The test system of the next test is A549/ATCC NSCLC. As to conditions: 10 µM unless noted.
The test system of the next test is 786-0 renal. As to conditions: 10 µM unless noted.
A further test has as its system COLO 205 colon. As to conditions: 10 µM unless noted.
The next test deals with DU-145 prostate. As to conditions: 10 µM unless noted.
The next test deals with K-562 leukemia. As to conditions: 10 µM unless noted.
A further test relates to MALME-3M melanoma. The conditions noted are these: 10 µM unless noted.
The test system of another test is MDA-MB-231 breast. The conditions noted are these: 10 µM unless noted.
The subject of a further test is RXF 393 renal. As to conditions: 10 µM unless noted.
For a further test, the system named is SF-268 CNS. The conditions noted are these: 10 µM unless noted.
In a further test the test system is SF-295 CNS. As to conditions: 10 µM unless noted.
For a further test, the system named is SF-539 CNS. As to conditions: 10 µM unless noted.
The next test concerns UACC-257 melanoma. As to conditions: 10 µM.
The test system of a further test is M14 melanoma. As to conditions: 10 µM unless noted.

As for `COc1ccccc1/C=C/C=N/NC1=NC2C(S1)N(C)C(=O)N2c1ccccc1` (stereo not given), the growth in the test with NCI-H23 lung was 30.1%; in the test on NCI-H226 lung, 45.5%; with NCI-H322M lung it was 38.1%; in the test with HOP-62 NSCLC, 46%; in the test with NCI-H460 lung it was 2.27% (active); in the test with HOP-92 NSCLC, 38.9%. Also, the growth in the test with NCI-H522 lung is 13.1%; in the test on A549/ATCC NSCLC it was 22.5%; with 786-0 renal it was 16.8%; in the test on COLO 205 colon, -4.6% (active); in the test on DU-145 prostate, 8.54% (active); in the test with K-562 leukemia, 14.3%. Besides, the growth is 45.7% in the test on MALME-3M melanoma; 18.8% in the test on MDA-MB-231 breast; 1.56% (active) in the test with RXF 393 renal; 44.4% in the test with SF-268 CNS; 9.01% (active) in the test with SF-295 CNS; -15.5% (active) in the test with SF-539 CNS. Moreover, the results for the growth in the test on UACC-257 melanoma and in the test on M14 melanoma were 79.8% and -12.1% (active), respectively.

As to `C=C(C)C(=O)O[C@H]1C[C@@]2(C)OC(=CC2=O)[C@H](C)[C@H](O)[C@H]2OC(=O)C(=C)[C@@H]21`, the growth is 58.4% in the test on NCI-H23 lung; 92.2% in the test with NCI-H226 lung; 93.8% in the test with NCI-H322M lung; 93.5% in the test on HOP-62 NSCLC; 93.3% in the test with NCI-H460 lung; 69.7% in the test on HOP-92 NSCLC. Also, the growth was -67.6% (active) with NCI-H522 lung; 94.7% in the test on A549/ATCC NSCLC; 64.2% in the test with 786-0 renal; 13.6% in the test with COLO 205 colon; 73.2% in the test on DU-145 prostate; 20.4% in the test on K-562 leukemia. In addition, the growth in the test with MALME-3M melanoma was 48.3%; in the test on MDA-MB-231 breast it was 76.6%; in the test with RXF 393 renal, 22.2%; in the test on SF-268 CNS, 79.8%; with SF-295 CNS, 93.8%; with SF-539 CNS, 74.7%. In addition, the results for the growth with UACC-257 melanoma and with M14 melanoma were 67% and 71.7%, respectively.

In the case of `O=C(CCCCCCN1CC(=O)N2[C@@H](c3cccc(Br)c3)c3[nH]c4ccccc4c3C[C@H]2C1=O)NO`, the growth is 43.1% in the test on NCI-H23 lung; 91.7% in the test with NCI-H226 lung; 42.2% in the test on NCI-H322M lung; 30.2% with HOP-62 NSCLC; 26.4% in the test with NCI-H460 lung; 2% (active) in the test with HOP-92 NSCLC. Further, the growth in the test on NCI-H522 lung was 8.55% (active); in the test on A549/ATCC NSCLC, 59.4%; with 786-0 renal, 46.6%; in the test with COLO 205 colon, 7.27% (active); in the test with DU-145 prostate, 24.2%; in the test on K-562 leukemia it was 15.5%. The growth with MALME-3M melanoma was 29.3%; in the test with MDA-MB-231 breast it was 11.7%; with RXF 393 renal, -16.7% (active); with SF-268 CNS, 24.9%; in the test on SF-295 CNS, 15.6%; with SF-539 CNS it was 32.2%. For the same molecule, the growth in the test with UACC-257 melanoma is 44.9%; with M14 melanoma, 27.4%.

For the molecule `CCN(CC)CCN1C(=O)c2c(c3c4cc(Br)ccc4[nH]c3c3ccc4ccccc4c23)C1=O`, the growth in the test with NCI-H23 lung is -81.8% (active); with NCI-H226 lung, 60.8%; with NCI-H322M lung it was -92.3% (active); in the test on HOP-62 NSCLC, -66.9% (active); with NCI-H460 lung, -65.8% (active); with HOP-92 NSCLC it was -65.1% (active). Besides, the growth in the test with NCI-H522 lung is -41.9% (active); with A549/ATCC NSCLC, -80.1% (active); with 786-0 renal, -85.9% (active); in the test on COLO 205 colon, -3.78% (active); in the test on DU-145 prostate, -94.1% (active); in the test on K-562 leukemia, -64.8% (active). The growth in the test with MALME-3M melanoma is -69.1% (active); with MDA-MB-231 breast, -65.3% (active); with RXF 393 renal, -77.3% (active); with SF-268 CNS, -42.2% (active); in the test on SF-295 CNS, -89% (active); in the test with SF-539 CNS, -96.9% (active). The growth is 103% in the test on UACC-257 melanoma and -63.9% (active) in the test with M14 melanoma.

Turning to `O=C(NCCCCCCNC(=O)c1c2c(nc3ccccc13)-c1cccnc1SC2)c1c2c(nc3ccccc13)-c1cccnc1SC2`, the growth was 63.1% in the test on NCI-H23 lung; 82.6% with NCI-H226 lung; 71.9% in the test on NCI-H322M lung; 43.9% in the test with HOP-62 NSCLC; 75% with NCI-H460 lung; 50.8% with HOP-92 NSCLC. The growth was 95.7% with NCI-H522 lung; 70.6% in the test on A549/ATCC NSCLC; 76.5% with 786-0 renal; 28.8% in the test with COLO 205 colon; 104% with DU-145 prostate; 73.4% with K-562 leukemia. For the same molecule, the growth is -16.5% (active) in the test on MALME-3M melanoma; 59.3% with MDA-MB-231 breast; 73.4% in the test with RXF 393 renal; 77.7% in the test on SF-268 CNS; 94.7% with SF-295 CNS; 86.8% in the test on SF-539 CNS. The growth with UACC-257 melanoma is 17.1%; with M14 melanoma, 30.8%.

In the case of `CCN1CCN(c2cc(C(=O)Nc3nc4ccc(Oc5ccnc(C(=O)NC)c5)cc4s3)cc(C(F)(F)F)c2)CC1`, the growth was 89.6% with NCI-H23 lung; 90.8% in the test on NCI-H226 lung; 95% in the test with NCI-H322M lung; 104% in the test on HOP-62 NSCLC; 46.4% with NCI-H460 lung; 91.1% in the test on HOP-92 NSCLC. The growth in the test on NCI-H522 lung was 78.7%; in the test with A549/ATCC NSCLC, 86.5%; in the test with 786-0 renal it was 70%; in the test with COLO 205 colon, 59.9%; in the test with DU-145 prostate it was 85.8%; in the test with K-562 leukemia it was 55.3%. Further, the growth in the test with MALME-3M melanoma is 75.7%; in the test on MDA-MB-231 breast, 86.2%; with RXF 393 renal, -15.6% (active); in the test on SF-268 CNS, 92.7%; in the test on SF-295 CNS it was 83%; with SF-539 CNS, 92.9%. Moreover, the results for the growth with UACC-257 melanoma and in the test on M14 melanoma were 94.2% and 67.7%, respectively.

In the case of `O=C(NNc1nc2cc(F)cc(F)c2n2cccc12)c1ccncn1`, the growth in the test on NCI-H23 lung was 17.6%; in the test with NCI-H226 lung it was 7.28% (active); in the test with NCI-H322M lung, 28.6%; in the test on HOP-62 NSCLC it was 13.1%; with NCI-H460 lung it was 7.43% (active); in the test with HOP-92 NSCLC, 67.4%. In addition, the growth is -12.4% (active) in the test on NCI-H522 lung; 13.4% with A549/ATCC NSCLC; 7.83% (active) in the test with 786-0 renal; 11.5% in the test on COLO 205 colon; 18.7% with DU-145 prostate; 8.02% (active) in the test with K-562 leukemia. In addition, the growth in the test on MALME-3M melanoma was 28.3%; with MDA-MB-231 breast it was 32.2%; in the test with RXF 393 renal, 18.8%; in the test on SF-268 CNS, 12.5%; in the test on SF-295 CNS, 15.1%; in the test with SF-539 CNS, 7.47% (active). Also, the growth was 5.21% (active) in the test with UACC-257 melanoma and 4.27% (active) with M14 melanoma.
